MCF10A rereplic: inducers of DNA re-replication in MCF 10A breast cells; MCF 10A DNA re-replication, Hoechst nuclear intensity, 48 h; Potency, µM (titrated, usually from 46.1 µM), without a hit: at the highest dose activity, positive = re-replication, hits mostly activators; hit rate 2.9% among 350,000; further: potency means the concentration at half of the fitted maximal effect; % of control where 0% means no effect; nearly all actives have a fitted effect of over 50% in size
TDP1 cell CPT: DT40-hTDP1 cell growth loss with CPT; Potency, µM (series often up to 46.2 µM), inactives show top-dose activity change, negative = growth inhibition, hits mostly inhibitors; chicken DT40 Tdp1-/-;hTDP1 cells + 20 nM CPT, ATP luminescence, 48 h; hit rate 12% among 420,000; further: potency means the concentration at half of the fitted maximal effect; on the % scale 0 is the no-effect control and ±100 the full control effect; nearly all actives have a fitted effect of over 55% in size
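Cell growth measured by CellTiter-Glo luminescence after a minimum 48 h, 37 C compound exposure with 20 nM CPT in Tdp1-knockout DT40 cells stably expressing hTDP1, seeded 400/well; qHTS titration format.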
TDP1 cell noCPT: qHTS for Inhibitors of human tyrosyl-DNA phosphodiesterase 1 (TDP1): qHTS in cells in absence of CPT. hit rate 15% among 420,000. AID 686978, 2013. Potency, µM (doses to about 46.2 µM), inactives show at the top dose activity change, negative = growth inhibition, usual class: inhibitors. DT40 Tdp1-/- hTDP1 cells, no CPT, ATP luminescence, 48 h; further: potency means the concentration at half of the fitted maximal effect; on the % scale 0 is the no-effect control and ±100 the full control effect; nearly all actives have a fitted effect of over 55% in size
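Growth kinetics read by CellTiter-Glo luminescence after ≥48 hr at 37 °C. Cells: DT40 Tdp1-/- stably carrying human TDP1, 400 per well, compound exposure in the absence of CPT (DMSO vehicle).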
IL-1B inflam inh: inflammasome signaling inhibition, IL-1 beta readout; THP-1 LPS/ATP IL-1B secretion, AlphaLISA, 16 h; active compounds read low; activity change, % at 57.5 µM; hit rate 4.7% among 360,000; AID 743279; in the data active means activity change below about -50%; inconclusive means mostly about -30% to -49%; further: on the % scale 0 is the no-effect control and ±100 the full control effect
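THP-1 cells pretreated 1 hr with compounds (up to 57.5 uM final), then stimulated with LPS (250 ng/mL final) plus ATP (1.25 mM final); secreted IL-1B measured by AlphaLISA after 16 hr, decreased signal indicating inhibition.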
BCR signal inh: inhibitors of chronic active B-cell receptor signaling; ABC-DLBCL IkBa-CBG/CBR reporter, luminescence ratio, 4 h; Potency, µM (highest dose often 46.1 µM), inactives show at the top dose activity change, negative = inhibition, most hits filed as inhibitors; hit rate 0.05% among 340,000; active means well fitted inhibition curve with a large enough effect in the signal ratio, with a control signal flat, not every such curve was filed as active; inconclusive means small, poorly fitted or top-dose-only effect, or effect the other way, or a change in a side signal; the % refers to the signal ratio;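 further: potency means the concentration at half of the fitted maximal effect; plate controls were basal doxycycline-induced cells for no effect and cells given 10 µM MG132 for full effect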
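TMD8 human ABC-DLBCL cells with doxycycline-inducible IκBα–green luciferase fusion and unfused red luciferase, in 0.5% FBS medium; compounds up to 46 uM, 4 h at 37C. Green/red luminescence ratio, filter-overlap corrected, fitted to concentration-response curves.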
SW480 rereplic: DNA re-replication induction in SW480 cells; SW480 DNA re-replication, Hoechst DNA content imaging, 48 h; Potency, µM (doses to about 46.1 µM), for inactives: at the highest dose re-replication activation, hits mostly activators; hit rate 1.8% among 340,000; AID 624297; further: potency means the concentration at half of the fitted maximal effect; % of control where 0% means no effect; nearly all actives have a fitted effect of over 55% in size
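Per well, 250 cells were exposed to pinned compound for 48 hr. Nuclear DNA was visualised with Hoechst (40 min, 37 C) and total object intensity recorded by fluorescence scanning.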
* = called active by the depositor; i = inactive; ? = inconclusive; . = no result shown; [ ] = dose if it differs, or a comment. Compounds with a hit are over-represented: about 19% of the library has one in this group of screens. Unless noted, the call rests on the fitted dose curve; in most records, active means well fitted curve in the direction sought with a large enough effect; inconclusive means small, poorly fitted or top-dose-only effect, or another doubt; inactive means no such curve, though single readings can be large; an effect the other way counts as inactive or inconclusive.

SMILES	MCF10A rereplic	TDP1 cell CPT	TDP1 cell noCPT	IL-1B inflam inh	BCR signal inh	SW480 rereplic
CC(C)Sc1ncc(Cl)c(C(=O)Nc2ccc(S(=O)(=O)N3CCCCC3)cc2)n1	.	18µM*	18µM*	.	.	.
Cc1cc(C)cc(NC(=O)CC2Oc3ccc(C)cc3NC2=O)c1 (centres undefined)	-1%	1%	-5%	-6	0%	12%
COc1ncccc1C(=O)N1CCCC(N2CCN(c3cccc(Cl)c3)CC2)C1 (centres undefined)	9%	?	?	0	-2%	-9%
CS(=O)(=O)c1ccc(C(=O)OCc2nnc(-c3ccc(Cl)cc3)o2)cc1[N+](=O)[O-]	3.7µM*	3.3µM*	4.6µM*	-77*	?	?
CCC(C)NC(=O)Cn1ccc2cc(S(=O)(=O)N3CCCCC3)ccc21 (centres undefined)	.	?	-13%	.	?	.
O=C(NCc1cccc(Cl)c1)c1c2c(nc3ccccc13)C(=O)N(C1CCCCC1)C2	.	15µM*	10µM*	.	.	.
CC(C)c1cc(C(N)=O)c(NC(=O)c2cccc(COc3ccc(Cl)cc3)c2)s1	?	26µM*	?	?	?	?
CCOc1ccc2[nH]c(=O)c(CN(Cc3ccccc3OC)C(=O)c3ccccc3)cc2c1	21µM*	6.5µM*	3.3µM*	-10	?	?
CCc1c(-c2ccccc2F)ncn1Cc1cccc(-c2ccccc2)c1	.	2.6µM*	2.6µM*	3	.	.
COC(=O)c1cc(CNC(=O)c2cccc3ccccc23)cc(NC(=O)c2ccccc2OC)c1	.	10%[9.04 µM]	?	.	.	.
Cc1cccc(NC(=O)C(Cc2ccccc2)c2nn[nH]n2)c1C (centres undefined)	2%	6%	-1%	11	?	-2%
CCC(C)C(=O)Nc1nnc(SCC(=O)NC(C)(C)C)s1 (centres undefined)	7%	2%	-13%	-9	13%	11%
CC(C)C(NC(=O)c1ccc2c(c1)OCCO2)c1nc2ccccc2[nH]1 (centres undefined)	0%	-9%	-21%	-1	-17%	4%
Cc1nc2n[nH]c(N)c2nc1C	.	5%	1%	0	.	.
N#Cc1ccc(Nc2nc(-c3ccccc3)cs2)cc1	.	?	?	-6	.	.
Fc1ccc(NC(=S)NNc2ncc(C(F)(F)F)cc2Cl)c(F)c1	7%	12µM*	13µM*	-10	?	?
COCCN1CCN(C(=O)c2ccc3nc(Cc4ccc(OC)c(OC)c4)oc3c2)CC1	17%	12µM*	6.5µM*	i	-9%	?
CCC(C)c1ccc(S(=O)(=O)N2CCN(C(=O)CN3C(=O)NC(C)(C4CC4)C3=O)CC2)cc1 (centres undefined)	.	-28%	-27%	-1	.	.
Cn1c(=O)c2c(nc(NCC3CCCO3)n2Cc2ccccc2)n(C)c1=O (centres undefined)	1%	?	?	0	14%	-6%
O=C(c1ccc([N+](=O)[O-])o1)N1CCN(Cc2ccccc2)CC1	21%	15µM*	26µM*	-4	0%	?
C#CCN1C=C(C(=O)OCC)C(C)N(Cc2ccccc2I)S1(=O)=O (centres undefined)	23µM*	13µM*	8.2µM*	63	-8%	1.3µM*
CCN(Cc1ccncc1)C(=O)c1ccc(Br)o1	-5%	-6%	5%	18	-12%	-7%
COc1ccc(C(=O)c2[nH]c(N)c(C(=O)NCCc3c[nH]c4ccccc34)c2-c2ccc(Br)cc2)cc1	.	?	21µM*	-22	.	.
CN(C)c1ccc(/C=C/c2ccnc3cc(Cl)ccc23)cc1	.	?	11µM*	.	.	.
COc1ccc(-c2nn(-c3ccccc3)cc2CNCCN2CCOC2=O)c(F)c1	-10%	?	?	-18	-2%	7%
SMILES	MCF10A rereplic	TDP1 cell CPT	TDP1 cell noCPT	IL-1B inflam inh	BCR signal inh	SW480 rereplic
COc1cc(C(=O)Nc2ccc(Nc3ccccc3)cc2)cc(OC)c1OC	21µM*	?	?	-56*	?	26%
O=[N+]([O-])c1cc([N+](=O)[O-])c2nonc2c1Nc1ccc(O)cc1	1%	?	21µM*	4	-1%	-5%
O=c1cc(CN2CCOCC2)c2cc(Cl)ccc2o1	-4%	9%	13%	-13	-2%	-18%
CCOc1cc(CNc2ccc(O)cc2)cc(Br)c1OCc1ccccc1	.	23µM*	16µM*	.	.	.
Cc1ccc(SC[C@H](Cc2ccccc2)N2CCN(CC(C)C)CCC2=O)cc1	?	?	18µM*	-23	?	0%
COc1ccc(N(CC(=O)Nc2ccc(C)c(C)c2)S(=O)(=O)c2ccc(C)cc2)cc1OC	.	-6%	-17%	.	.	.
COc1ccc(CN(CC(=O)NCC2CCCO2)C(=O)CCC(=O)Nc2nccs2)cc1 (centres undefined)	-1%	-10%	-18%	-5	?	-28%
COc1ccc(-c2cc(C(F)(F)F)nc(SCC(=O)NCc3cnn(C)c3C)n2)cc1OC	-1%	-29%	-3%	1	0%	14%
O=C(Nc1ccc(NC(=O)c2cc3ccccc3o2)cc1)c1ccc2c(c1)OCCO2	19%	-8%	-27%	39	4%	20%
Cn1cnc(S(=O)(=O)N2CCCCC2c2cc(C(=O)Nc3ccccc3Cl)no2)c1 (centres undefined)	.	-18%	-17%	24	.	.
COc1ccc(C(=O)Nc2sc(C)c(-c3ccccc3)c2C#N)cc1OC	?	?	21µM*	-19	?	-10%
O=C(NCCCCO)c1ccc2c3c(cccc13)CC2	-5%	3%	-8%	32	5%	-5%
CCc1csc(CCNC(=O)C2CCC(=O)N(CCc3cccc(F)c3)C2)n1 (centres undefined)	-16%	-29%	-9%	i	-1%	-24%

Compound activity deposited in PubChem by National Center for Advancing Translational Sciences (NCATS).
